Compound activity (PubChem)
Mito fusion act = inhibitors of mitochondrial division or activators of mitochondrial fusion; S. cerevisiae fusion-defective mutant growth rescue, CellTiterGlo 48 h; Potency, µM (series often up to 46.1 µM), most hits filed as activators; 0.23% of 320,000 active; AID 485298; further: nearly all actives have a fitted effect of over 45% in size
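Luminescent cell viability in 1536-well qHTS format served as the measure of rescued growth in ts fusion-mutant S. cerevisiae cultured on non-fermentable YPEG for 48 hours at 37C.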
aSyn yeast inh = inhibitors of alpha-synuclein toxicity in yeast | 0.14% of 370,000 active | Potency, µM (titrated, usually from 46.1 µM), most hits filed as activators | AID 652106 | Yeast expressing alpha-synuclein, growth rescue, BacTiter-Glo, 24 h; further: nearly all actives have a fitted effect of over 65% in size
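Readout is rescue of growth in alpha-synuclein-expressing yeast, so inhibitors of toxicity appear as activators. Growth after 24 hr at 30 deg C in galactose medium is quantified by luminescence.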
FUS yeast rescue = rescues growth of FUS-expressing yeast | S. cerevisiae FUS-expressing, growth rescue, OD600, 24 h | Potency, µM (doses to about 76.6 µM), usual class: activators | 0.24% of 390,000 active | AID 1347120; further: nearly all actives have a fitted effect of over 55% in size
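Toxicity suppression screen in FUS-yeast. Cells induced with 2% galactose, starting OD 0.005, treated 24hr at 30C with compounds at multiple final concentrations; growth by OD600.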
TDP-43 yeast inh = TDP-43 toxicity inhibition in yeast; TDP-43 expressing yeast growth rescue, BacTiter-Glo, 24 h; Potency, µM (highest dose often 46.1 µM), most hits filed as activators; 1.8% of 410,000 active; further: nearly all actives have a fitted effect of over 50% in size
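Yeast expressing TDP-43 (pregrown in raffinose, seeded at OD600=0.02 in galactose medium) exposed to compounds 24 hr at 30 deg C. Growth read by BacTiter-Glo luminescence; rescue of toxicity appears as increased signal.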
Abeta yeast res = A-beta toxicity reversal in yeast; Potency, µM (top dose mostly 46.1 µM), actives largely listed as activators; AID 1347071; yeast expressing A-beta42, growth rescue, OD600, 48 h; response scale: 0% DMSO, 100% iron-clioquinol control; 0.063% of 410,000 active; further: nearly all actives have a fitted effect of over 55% in size
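Yeast A-beta toxicity model in growth medium with pinned compounds, 48 h at 30 C; growth read as absorbance at 600 nm. Normalized to FeCl3/clioquinol equimolar mix (positive) and DMSO (negative).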
Hits are given with their value; – = inactive; ? = inconclusive; · = not tested or not shown; [ ] = another dose, or the depositor's remark. This is a sample that favours compounds with a hit; in the whole collection about 2.2% have one here. The call rests on the fitted dose curve; in most records, active means well fitted curve in the direction sought with a large enough effect; inconclusive means small, poorly fitted or top-dose-only effect, or another doubt; inactive means no such curve, though single readings can be large; an effect the other way counts as inactive or inconclusive.

SMILES	Mito fusion act	aSyn yeast inh	FUS yeast rescue	TDP-43 yeast inh	Abeta yeast res
Cc1ccccc1Nc1c(-c2ccc(O)cc2)nc2c(C)cccn12	·	·	–	–	–
CCCCCOC(=O)Cc1c(O)c2ccccc2n(C)c1=O	–	–	–	11µM	–
O=S1(=O)C=CCN1Cc1cn(Cc2ccc(F)cc2)nn1	·	·	–	·	·
CCCc1ccc(-c2csc(NC(=O)C3=COCCO3)n2)cc1	?	–	–	15.8µM	–
O=C(Nc1cccs1)Nc1ccccc1Cl	–	–	–	–	–
CCN(CCCNC(=O)c1cc2cc3ccc(OC)cc3nc2s1)c1ccccc1	–	·	–	–	–
CCOc1c(Br)cc(C(N)=O)cc1OCc1ccccc1	11.2µM	–	–	–	–
CCN1C=C(Cc2ccc(OC)cc2)C2=C(C1)C(c1ccc(OC)cc1)C(C#N)=C(N)O2 (stereo not drawn)	–	–	35µM	–	–
CC(C)Oc1ccc(CSC(=N)N)cc1	–	–	–	–	–
CCN(CC)C(=O)C1=C(C)Nc2nc3ccccc3n2C1c1ccc(Br)cc1 (stereo not drawn)	·	·	–	–	–
Cc1cc(C)c(/C=C/c2onc(C)c2S(=O)(=O)N2CCC(C(=O)N3CCN(c4ccccc4)CC3)CC2)c(C)c1	·	·	–	–	–
CCOC(=O)c1ccccc1NC(=O)CSc1nc(=O)[nH]c2c1CCC2	·	·	–	–	–
COc1ccc(C(=O)NCc2ccccc2)cc1Br	–	–	–	?	–
CCCCCc1ccc(-c2ccc(/C=C/C(=O)O)cc2)nc1	13µM	?	·	–	–
N=C(N)SCCc1ccc(CCSC(=N)N)cc1	20.6µM	?	·	·	·
O=C(CN1CCSc2ccccc21)N1CCN(c2ccc(F)cc2)CC1	·	–	–	–	–
COc1ccc(CNc2oc(COc3cccc(C)c3)nc2C#N)cc1	·	·	–	22µM	–
CCCOc1cc(C)c(S(=O)(=O)NCc2cccs2)cc1C	·	10µM	–	20µM	–
CCOc1cc(C(=O)O/N=C(\N)c2ccccn2)cc(OCC)c1OCC	–	–	–	–	–
O=C(CSc1ccc2c(c1)OCCO2)Nc1ncccc1O	–	–	–	–	–
CC(=O)N1CCc2c(sc3c2c(=O)n(CCc2ccccc2)c(=O)n3Cc2cccc(C)c2)C1	·	·	–	22.4µM	–
CCOC(=O)C1CCCN(C(=S)Nc2ccc(Nc3ccccc3)cc2)C1 (stereo not drawn)	–	?	?	22.4µM	?
COC(=O)CSC1=NS(=O)(=O)c2ccccc21	–	?	·	?	–
CCCCN(C)C(=O)c1cc2cc3ccc(OC)cc3nc2s1	–	–	–	18µM	–
CCCC[C@H]1C2CC(OC(=O)Nc3cccc(C(F)(F)F)c3)C(C2)[C@H]2CCCCN21 (stereo partly drawn)	·	·	–	·	·
SMILES	Mito fusion act	aSyn yeast inh	FUS yeast rescue	TDP-43 yeast inh	Abeta yeast res
Cc1ccccc1-n1nc(CO)c(C(=O)NCC(c2ccccc2)c2ccccc2)n1	·	·	–	–	–
CCC(C(=O)Nc1ccc2c(c1)OCCO2)n1nnc2ccccc2c1=O (stereo not drawn)	–	–	–	?	–
CCOc1ccccc1-n1nnc(-c2nc(-c3ccccc3)no2)c1N	·	·	–	–	–
CC1=C(C(=O)Nc2ccccc2C)C(c2cccs2)n2nc(SCc3ccccc3)nc2N1 (stereo not drawn)	·	·	–	–	–
COc1ccc(-c2cccc(NC(=O)COc3ccc(Cl)cc3)c2)nn1	?	–	–	11.2µM	–
Cc1ccc2nc(-c3cccc(Br)c3)c(Cc3cccc(Cl)c3)n2c1	·	–	–	35.5µM	–
Cc1cccc(N2CCN(C(=O)C3CCN(S(=O)(=O)c4cccc5cccnc45)CC3)CC2C)c1 (stereo not drawn)	–	–	22.4µM	–	–
Cc1ccc(-c2nnc(SCC(=O)Nc3ccc4c(c3)OCCO4)n2-c2ccc(C)cc2)cc1	·	·	–	·	·
O=C(OC1CCOC1=O)c1cc(-c2cccs2)nc2ccccc12 (stereo not drawn)	–	–	–	25.1µM	–
Cc1ccc(C(=O)NCc2ccc3c(c2)CCN3C(=O)c2ccc(C)cc2)cc1	·	·	–	–	–
CCCC(=O)Nc1cc(C)c(O)c(-c2nc3ncccc3o2)c1	·	·	–	–	–
Cc1cccc(Nc2nc(N)c([N+](=O)[O-])c(N3CC(C)CC(C)C3)n2)c1 (stereo not drawn)	–	–	–	–	–
CCc1ccc(Oc2c(C(F)(F)F)oc3c(CN4CCC(C)CC4)c(O)ccc3c2=O)cc1	·	–	–	–	–
COc1ccc(Cc2c(-c3cccc(Cl)c3)nc3ccc(Cl)cn23)c(C)c1	·	–	–	35.5µM	–
Cc1ccc(NC(=O)c2ccccc2)cc1C	–	–	–	–	–
COc1ccc(/C=N/Nc2nc(N3CCCCC3)nc(N3CCCCC3)n2)cc1[N+](=O)[O-]	–	–	?	–	–
CCOc1ccc(OCc2ccc(C(=O)N(CC)CC)cc2)cc1	?	–	–	13µM	–
CC(=O)Nc1ccc(NC(=O)C2C3C=CC(C3)C2C(=O)O)cc1 (stereo not drawn)	–	–	–	–	–
CC(=O)N1CCC(O)(c2cccc(C(F)(F)F)c2)CC1	–	–	–	–	–
Oc1ccc(NCc2ccc(OCc3ccccc3)cc2)cc1	–	–	?	15.8µM	–
Nc1[nH]c(C(=O)c2ccccc2)c(-c2ccc(Cl)cc2)c1C(=O)NCCC1=CCCCC1	·	·	–	·	·
COCOCCn1cc(CN2CCS(=O)(=O)N(Cc3ccc(-c4ccc(Cl)c(Cl)c4)cc3)C(C(C)C)C2=O)nn1 (stereo not drawn)	·	?	?	35µM	–
CCCCOc1ccc(C2(C(=O)O)CCCC2)cc1	–	–	–	–	?
COc1ccccc1C=C1SC(=S)NC1=O	·	–	·	–	–
CN1N/C(=C\c2ccccc2)N=C2C(=O)N(C)C(=O)N=C21	·	–	·	·	·
SMILES	Mito fusion act	aSyn yeast inh	FUS yeast rescue	TDP-43 yeast inh	Abeta yeast res
Cc1nn2c(C)c(C(=O)NCCc3ccccc3)cnc2c1-c1ccccc1	·	·	–	18µM	–
O=C(Cc1ccccc1F)Nc1nnc(-c2cccnc2)s1	·	·	–	·	·
CCCc1ccc(C(C)NC(=S)NCc2ccc(F)cc2)cc1 (stereo not drawn)	–	–	–	–	3.5µM
CCCCNC(=O)C1CCC(Cn2c(=O)c3sccc3n(Cc3ccccc3)c2=O)CC1 (stereo not drawn)	·	·	–	–	–
CCc1c(CN2CCN(c3cccc(C)c3C)CC2)csc1C	·	·	–	–	–
CCOC(=O)Cn1c(=NC(=O)CSC(C)=O)sc2cc(F)ccc21	–	–	–	?	6.3µM
CCCC[C@@H]1CNC(=S)N1CCc1cccc2ccccc12	–	–	–	35µM	?
